# Y pestis TopoI = Y. pestis Topo-I inhibition via cleavage products | Y. pestis Topo-I cleavage product accumulation, plate reader | activity, % at 10 µM | 0.064% of 360,000 active | AID 504884; in the data active means activity above about 50%, passing the limit was not always enough
# BJeLR viability = kills HRASV12-expressing BJeLR cells; inhibition, % (no concentration beside the values); AID 1554; BJeLR (HRASV12) viability, CellTiter-Glo ATP luminescence, 48 h; 0.17% of 300,000 active; in the data active means inhibition above about 50%
# PriA SSB inh = K. pneumoniae PriA-SSBct interaction inhibition. AlphaScreen SSBct-PriA binding, biotinylated peptide. inhibition, % at 33 µM. 0.6% of 430,000 active. AID 1272365; in the data active means inhibition mostly above about 37%, no sharp cut-off; inactive means mostly below about 20%;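 further: plate controls were negative control peptide for no effect and reference peptide for full effect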
# PrPC surface inh = inhibitors of human cell surface prion protein PrPC; TR-FRET read-out; inhibition, % at 13.8 µM; 0.43% of 370,000 active; in the data active means inhibition above about 24%; further: 0% = median of the test wells and 100% = reference compound wells
# PrP UTR inh = inhibition of PrP 5' UTR reporter expression; AID 488862; inhibition, % (test concentration not listed); 0.35% of 340,000 active; cell-based PrP 5' UTR mRNA reporter, plate reader; in the data active means inhibition above about 52%; further: 0 = median of the neutral control wells
# PfHsp40 yeast = compounds rescuing yeast from Plasmodium falciparum HSP40 toxicity | S. cerevisiae expressing PfHsp40, growth rescue, ATP luminescence | growth rescue, % at 12.5 µM | 0.68% of 340,000 active | AID 504582; in the data active means growth rescue above about 28%, passing the limit was not always enough;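 further: yeast W303a lacking pdr1 and pdr3 grown in galactose medium; growth measured after three days at 30 °C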
# Numbers without * were called inactive; x = not tested or not shown; ! = not confirmed by another sample. An excerpt weighted towards active compounds, which were near 1.7% of everything screened.
SMILES,Y pestis TopoI,BJeLR viability,PriA SSB inh,PrPC surface inh,PrP UTR inh,PfHsp40 yeast
O=[N+]([O-])c1ccc(NC(c2ccco2)c2ccc3cccnc3c2O)cc1 (stereo not drawn),x,x,0,x,x,x
C=C1C(=O)OC2CC1C(O)CC(C)=CCCC(C)=CC(O)CC2C (stereo not drawn),20,x,x,33*,-50,-1
Oc1ccc(CSc2ncccn2)c2cccnc12,x,x,76*,x,x,x
COC(=O)CS[C@H]1CCN(C(=O)c2ccccc2Br)C1,x,x,-10,x,x,x
CC(=O)c1cccc(NC(=O)CSc2cccc3cccnc23)c1,x,x,116*,x,x,x
CN(CC#CCNC(=O)c1ccc(=O)[nH]c1)Cc1ccccc1,x,x,3,x,x,x
Cc1ccc(/C=C2\SC(=S)N(CCCC(=O)N3CCOCC3)C2=O)cc1,36,89*,-5,-3,-13,0
O=c1ccnc(SCc2ccc(O)c3ncccc23)[nH]1,x,x,106*,x,x,x
O=C(Nc1nnc(-c2ccc3c(c2)OCCO3)o1)c1cccc(NS(=O)(=O)c2ccc(F)cc2)c1,x,x,32*,x,x,x
Cn1nc(C(=O)N2C3CCC2c2cncnc2C3)ccc1=O (stereo not drawn),x,x,0,x,x,x
CN(C)c1ccc2nc3ccc(=[N+](C)C)cc-3sc2c1,3,x,1,-24,-51,0
C[C@H]1COC2=C1C(=O)C(=O)c1c2ccc2c1CCCC2(C)C,-2,5,3,x,-38,72*
CCN1CCCc2cc(CCNC(=O)c3ccc(OC(C)C)cc3)ccc21,x,x,61*,x,x,x
CC(C)(C)c1cc(CCC(=O)N2CCC2)cc(C(C)(C)C)c1O,5,1,-5,21,-1,-2
Cc1noc(C)c1CC(=O)N1CCCC(Cc2n[nH]c(=O)n2-c2ccccc2F)C1 (stereo not drawn),x,x,3,x,x,x
COc1ccc(C=NNC(=O)c2ccccc2NS(=O)(=O)c2cccs2)cc1O,3,x,2,9,-16,-1
O=C(Nc1nc(-c2ccccn2)cs1)c1ccc(S(=O)(=O)N2CCCCC2)cc1,x,12,x,x,x,x
Cc1ccccc1C(=O)NC(=S)Nc1ccccc1N1CCCC1,7,0,39*,8,-13,8
COc1ccc(S(=O)(=O)NCC2CCN(c3nc4ccccc4s3)CC2)c(C)c1,x,x,7,x,x,x
Cc1nc(C)c(C(=O)NCCn2ncc3c(N4CCN(c5ccc(F)cc5)CC4)ncnc32)s1,x,x,-19,x,x,x
N#CSCc1ccc(O)c2ncccc12,x,x,111*,x,x,x
O=C(O)c1nn(CCOc2cccc(Br)c2)c(=O)c2ccccc12,52*,-10,-3,1,-13,4
O=Cc1[nH]c2ccccc2c1N(C(=O)CCl)c1ccc([N+](=O)[O-])cc1,-7,111*,-11,-16,-22,7
COc1ccc(C(=O)NNC(=S)NC(=O)/C=C/c2cccs2)cc1,4,5,-18,6,6,74*
O=c1ccc(-c2cccs2)nn1CCCNS(=O)(=O)c1ccccc1F,x,x,0,x,x,x
SMILES,Y pestis TopoI,BJeLR viability,PriA SSB inh,PrPC surface inh,PrP UTR inh,PfHsp40 yeast
COc1ccc(/C=C/C(=O)c2cc(F)ccc2OC(=O)c2ccccc2C)cc1OC,39,77*,12,6,43,2
COc1ccccc1N1CCN(c2nc3c(S(=O)(=O)c4ccc(C)c(C)c4)nnn3c3ccccc23)CC1,x,x,-10,x,x,x
CCc1ccnc(C(=O)Nc2nnc(CC)s2)c1,x,x,103*,x,x,x
CN(C)CCCN(C(=O)c1ccc(C(=O)c2ccccc2)cc1)c1nc2cc3c(cc2s1)OCCO3,-10,4,41*!,-23,-16,0
Cc1cc(C)cc(NC(=O)c2ccc(Cn3nc(C)c(Cl)c3C)o2)c1,22,-13,0,15,-20,2
CCOC(=O)COc1nc(-c2ccco2)cc(-c2ccco2)c1C#N,-5,-9,-8,2,-26,-2
COc1ccc(N2CC(CNC(=O)Nc3cccc(C(F)(F)F)c3)OC2=O)cc1OC (stereo not drawn),x,x,-1,x,x,x
COc1ccccc1-c1nnc(NC(=O)C2CCCN2S(=O)(=O)c2cccs2)o1 (stereo not drawn),7,x,75*,-2,x,x
Cc1nc2cc(-c3ccc(Cl)cc3)nn2c(C)c1CCC(=O)NC(C)c1ccc2c(c1)OCCO2 (stereo not drawn),30,3,-1,-1,40,2
C=CCN(CC=C)C(=S)NC(=O)c1ccc(OC)c(Br)c1,2,-4,-10,x,1,56*

# Bioassay records as filed in PubChem.
